Here are results for 37 targets from the supplement of paper PMC12819154, “High-throughput peptide-centric local stability assay extends protein–ligand identification to membrane proteins, tissues and bacteria” (Nature Structural & Molecular Biology, 2025).

UniProt Q923T9, sequence (Q923T9 whole entry): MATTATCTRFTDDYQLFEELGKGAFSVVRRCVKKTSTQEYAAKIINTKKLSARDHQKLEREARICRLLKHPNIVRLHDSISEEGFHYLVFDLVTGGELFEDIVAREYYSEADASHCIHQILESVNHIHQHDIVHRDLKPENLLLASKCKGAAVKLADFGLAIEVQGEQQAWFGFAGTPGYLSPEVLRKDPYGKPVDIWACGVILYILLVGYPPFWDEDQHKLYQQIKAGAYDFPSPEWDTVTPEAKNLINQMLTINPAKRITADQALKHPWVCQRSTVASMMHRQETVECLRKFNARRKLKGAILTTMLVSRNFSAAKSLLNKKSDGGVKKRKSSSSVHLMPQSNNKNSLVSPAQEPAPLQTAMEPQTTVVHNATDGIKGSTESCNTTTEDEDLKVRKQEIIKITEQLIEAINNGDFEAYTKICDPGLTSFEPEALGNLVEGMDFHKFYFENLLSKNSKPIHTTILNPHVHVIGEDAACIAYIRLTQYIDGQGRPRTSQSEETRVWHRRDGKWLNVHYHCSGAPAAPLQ
UniProt P28652, sequence (P28652 whole entry): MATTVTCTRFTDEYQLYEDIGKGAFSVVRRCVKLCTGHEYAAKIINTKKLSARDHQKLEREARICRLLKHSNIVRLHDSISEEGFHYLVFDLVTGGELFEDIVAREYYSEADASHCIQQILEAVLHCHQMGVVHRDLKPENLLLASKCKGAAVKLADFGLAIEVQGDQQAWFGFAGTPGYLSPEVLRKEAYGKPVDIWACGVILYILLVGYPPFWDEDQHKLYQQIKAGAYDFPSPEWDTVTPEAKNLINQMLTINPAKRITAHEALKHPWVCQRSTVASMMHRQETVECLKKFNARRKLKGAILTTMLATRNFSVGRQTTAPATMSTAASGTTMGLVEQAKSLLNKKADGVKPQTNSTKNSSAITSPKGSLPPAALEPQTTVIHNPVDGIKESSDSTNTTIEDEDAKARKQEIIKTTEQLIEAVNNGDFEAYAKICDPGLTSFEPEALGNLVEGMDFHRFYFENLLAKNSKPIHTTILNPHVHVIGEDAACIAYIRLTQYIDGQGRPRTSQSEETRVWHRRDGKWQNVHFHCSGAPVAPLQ
UniProt Q9DBM2, sequence (Q9DBM2 whole entry): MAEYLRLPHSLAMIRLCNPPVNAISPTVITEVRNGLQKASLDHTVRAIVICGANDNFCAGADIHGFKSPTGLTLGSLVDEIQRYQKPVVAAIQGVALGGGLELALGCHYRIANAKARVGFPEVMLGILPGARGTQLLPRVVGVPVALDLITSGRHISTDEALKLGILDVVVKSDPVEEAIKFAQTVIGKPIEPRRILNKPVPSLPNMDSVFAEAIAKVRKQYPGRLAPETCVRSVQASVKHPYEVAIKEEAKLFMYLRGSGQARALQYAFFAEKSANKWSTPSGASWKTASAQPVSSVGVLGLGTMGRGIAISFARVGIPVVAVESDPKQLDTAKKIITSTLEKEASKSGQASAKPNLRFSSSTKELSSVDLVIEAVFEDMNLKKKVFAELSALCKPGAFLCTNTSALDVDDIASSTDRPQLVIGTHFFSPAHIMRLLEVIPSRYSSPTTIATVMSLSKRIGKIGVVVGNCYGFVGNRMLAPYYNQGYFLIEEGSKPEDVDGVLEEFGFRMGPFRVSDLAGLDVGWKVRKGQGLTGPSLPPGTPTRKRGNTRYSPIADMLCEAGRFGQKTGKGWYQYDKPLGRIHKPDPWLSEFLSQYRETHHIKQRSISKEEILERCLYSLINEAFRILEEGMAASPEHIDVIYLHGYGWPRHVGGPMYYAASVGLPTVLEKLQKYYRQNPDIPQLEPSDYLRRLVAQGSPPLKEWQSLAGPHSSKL
UniProt Q91YQ1, sequence (Q91YQ1 whole entry): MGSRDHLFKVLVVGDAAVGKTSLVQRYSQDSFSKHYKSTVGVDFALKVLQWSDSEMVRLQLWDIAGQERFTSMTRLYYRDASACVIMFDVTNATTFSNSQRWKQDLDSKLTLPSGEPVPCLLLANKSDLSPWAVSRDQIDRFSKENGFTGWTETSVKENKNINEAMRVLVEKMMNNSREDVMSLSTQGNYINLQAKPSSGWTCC
UniProt P13516, sequence (P13516 whole entry): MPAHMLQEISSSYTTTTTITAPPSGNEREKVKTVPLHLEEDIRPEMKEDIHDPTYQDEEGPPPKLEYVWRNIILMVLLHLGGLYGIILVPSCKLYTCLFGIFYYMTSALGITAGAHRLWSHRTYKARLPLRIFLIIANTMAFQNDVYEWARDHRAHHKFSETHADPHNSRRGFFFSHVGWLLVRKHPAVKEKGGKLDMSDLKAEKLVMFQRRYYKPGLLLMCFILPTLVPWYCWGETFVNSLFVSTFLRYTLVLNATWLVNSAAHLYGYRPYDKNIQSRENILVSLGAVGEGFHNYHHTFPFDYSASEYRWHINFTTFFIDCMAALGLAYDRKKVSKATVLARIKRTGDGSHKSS
UniProt A2A8Z1, sequence (A2A8Z1 whole entry): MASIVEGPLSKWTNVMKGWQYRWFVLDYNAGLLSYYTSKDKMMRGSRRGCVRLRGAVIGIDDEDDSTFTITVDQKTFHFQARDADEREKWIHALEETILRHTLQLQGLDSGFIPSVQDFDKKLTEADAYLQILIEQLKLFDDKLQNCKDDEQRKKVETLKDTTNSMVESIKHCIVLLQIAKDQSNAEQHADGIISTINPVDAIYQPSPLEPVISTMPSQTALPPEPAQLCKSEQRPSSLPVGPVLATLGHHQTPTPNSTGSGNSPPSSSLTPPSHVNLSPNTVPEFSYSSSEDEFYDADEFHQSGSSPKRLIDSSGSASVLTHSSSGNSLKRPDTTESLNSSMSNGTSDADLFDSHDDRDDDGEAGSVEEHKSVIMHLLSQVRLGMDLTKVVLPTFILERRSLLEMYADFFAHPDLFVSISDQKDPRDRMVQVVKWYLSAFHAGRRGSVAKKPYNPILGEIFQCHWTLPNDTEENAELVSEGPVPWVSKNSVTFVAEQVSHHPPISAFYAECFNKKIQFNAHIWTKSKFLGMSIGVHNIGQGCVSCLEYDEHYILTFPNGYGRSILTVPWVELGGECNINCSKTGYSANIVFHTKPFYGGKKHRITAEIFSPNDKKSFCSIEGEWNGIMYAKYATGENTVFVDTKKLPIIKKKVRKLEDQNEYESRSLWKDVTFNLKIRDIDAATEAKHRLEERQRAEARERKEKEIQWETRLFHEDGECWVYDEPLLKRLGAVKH
UniProt P70268, sequence (P70268 whole entry): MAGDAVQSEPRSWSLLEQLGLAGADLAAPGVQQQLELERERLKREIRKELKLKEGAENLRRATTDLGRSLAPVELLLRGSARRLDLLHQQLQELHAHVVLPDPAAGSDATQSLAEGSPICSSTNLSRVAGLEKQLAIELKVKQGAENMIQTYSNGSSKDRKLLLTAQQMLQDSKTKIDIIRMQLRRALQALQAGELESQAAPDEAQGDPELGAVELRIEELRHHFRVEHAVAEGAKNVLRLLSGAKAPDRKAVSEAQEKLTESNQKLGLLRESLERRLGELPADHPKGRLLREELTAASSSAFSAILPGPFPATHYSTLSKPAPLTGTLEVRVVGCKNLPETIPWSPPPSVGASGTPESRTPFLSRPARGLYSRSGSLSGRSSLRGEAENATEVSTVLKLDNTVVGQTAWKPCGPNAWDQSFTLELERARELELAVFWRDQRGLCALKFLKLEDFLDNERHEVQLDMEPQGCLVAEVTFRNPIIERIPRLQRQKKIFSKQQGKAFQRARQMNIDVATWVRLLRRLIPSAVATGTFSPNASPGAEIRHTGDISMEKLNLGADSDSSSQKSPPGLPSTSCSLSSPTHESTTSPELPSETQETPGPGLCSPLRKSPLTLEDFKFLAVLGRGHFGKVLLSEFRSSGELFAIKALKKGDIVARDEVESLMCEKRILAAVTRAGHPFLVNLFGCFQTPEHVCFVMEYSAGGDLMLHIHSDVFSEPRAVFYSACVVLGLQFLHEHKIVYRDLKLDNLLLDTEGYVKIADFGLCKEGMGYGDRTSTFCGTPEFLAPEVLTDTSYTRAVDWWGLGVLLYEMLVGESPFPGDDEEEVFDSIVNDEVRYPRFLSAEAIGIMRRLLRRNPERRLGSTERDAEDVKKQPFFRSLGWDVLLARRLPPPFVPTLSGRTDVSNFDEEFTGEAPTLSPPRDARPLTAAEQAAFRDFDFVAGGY
UniProt Q8R4K2, sequence (Q8R4K2 whole entry): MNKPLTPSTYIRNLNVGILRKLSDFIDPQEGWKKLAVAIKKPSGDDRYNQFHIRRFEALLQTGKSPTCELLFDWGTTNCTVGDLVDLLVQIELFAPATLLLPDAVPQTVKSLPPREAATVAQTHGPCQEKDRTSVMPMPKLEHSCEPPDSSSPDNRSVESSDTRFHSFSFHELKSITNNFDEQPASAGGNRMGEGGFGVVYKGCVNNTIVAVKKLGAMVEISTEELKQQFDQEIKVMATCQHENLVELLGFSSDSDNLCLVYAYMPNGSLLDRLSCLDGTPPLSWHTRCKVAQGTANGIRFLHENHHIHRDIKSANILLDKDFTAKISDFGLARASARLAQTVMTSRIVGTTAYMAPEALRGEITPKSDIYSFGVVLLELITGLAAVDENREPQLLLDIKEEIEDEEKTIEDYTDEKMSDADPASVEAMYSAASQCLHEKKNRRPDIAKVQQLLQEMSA
UniProt Q05421, sequence (Q05421 whole entry): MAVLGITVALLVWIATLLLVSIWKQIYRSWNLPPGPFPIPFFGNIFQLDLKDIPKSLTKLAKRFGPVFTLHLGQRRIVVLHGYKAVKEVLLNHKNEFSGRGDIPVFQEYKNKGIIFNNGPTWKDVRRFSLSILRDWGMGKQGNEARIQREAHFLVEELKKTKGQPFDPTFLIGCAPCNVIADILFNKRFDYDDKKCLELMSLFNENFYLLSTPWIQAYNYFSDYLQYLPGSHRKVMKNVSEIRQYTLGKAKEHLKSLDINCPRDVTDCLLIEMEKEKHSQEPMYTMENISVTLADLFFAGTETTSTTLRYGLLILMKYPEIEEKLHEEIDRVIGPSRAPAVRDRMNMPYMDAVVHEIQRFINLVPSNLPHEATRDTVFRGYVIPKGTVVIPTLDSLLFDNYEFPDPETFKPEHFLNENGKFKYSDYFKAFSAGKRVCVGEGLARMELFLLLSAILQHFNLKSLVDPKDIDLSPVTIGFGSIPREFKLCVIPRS

Compound in this assay: CN[C@@H]1C[C@H]2O[C@@](C)([C@@H]1OC)n1c3ccccc3c3c4c(c5c6ccccc6n2c5c31)C(=O)NC4 [staurosporine]
The assay is described as follows: log2 fold change of tryptic peptide abundance, ligand vs vehicle (limited proteolysis) (log2 ratio); higher = more trypsin-susceptible (destabilized). The settings on record: ligand concentration: 20 uM; sample: mouse liver crude lysate; replicate design: treated separately.
With “UniProt Q8CIN4 (peptide sequence: TIVSIGDPK, peptide start residue: 238)”, the log2 fold change is -2.05.

Turning to “UniProt P70268 (peptide sequence: EGMGYGDR, peptide start residue: 805)”, the log2 fold change was -3.03.

Regarding “UniProt Q3U214 (peptide sequence: YFLEMQDKLER, peptide start residue: 260)”, the log2 fold change was determined as 0.698.

On to “UniProt Q9JK48 (peptide sequence: NFIEGDYK, peptide start residue: 149)”, for which the log2 fold change was 0.247.

Turning to “UniProt Q9CZW4 (peptide sequence: ALDFGNGLQMLGQKPK, peptide start residue: 144)”, the log2 fold change came out at 0.538.

“UniProt P05132 (peptide sequence: CGKEFTEF, peptide start residue: 344)”: the log2 fold change turned out to be 2.36.

On to “UniProt Q8BTW9 (peptide sequence: SYLDNFIK, peptide start residue: 321)”, for which the log2 fold change was -1.86.

Take “UniProt Q920L1 (peptide sequence: VAPLVQSLCAK, peptide start residue: 402)”: the log2 fold change turned out to be 0.439.

Consider “UniProt Q9WU19 (peptide sequence: LAMALSGCQNVK, peptide start residue: 342)”, for which the log2 fold change was determined as 0.411.

Take “UniProt Q05421 (peptide sequence: FGPVFTLHLGQR, peptide start residue: 64)”: the log2 fold change is 0.247.

As for “UniProt Q91XF0 (peptide sequence: SSQIGAVVSR, peptide start residue: 164)”, the log2 fold change came out at 1.44.

As for “UniProt Q923T9 (peptide sequence: GAILTTMLVSR, peptide start residue: 302)”, the log2 fold change was -0.876.

With “UniProt P28652 (peptide sequence: NLINQMLTINPAKR, peptide start residue: 247)”, the log2 fold change is -2.11.

Regarding “UniProt P56657 (peptide sequence: NHMPYTNAMVHEVQR, peptide start residue: 343)”, the log2 fold change was -0.322.

As for “UniProt Q9WTK7 (peptide sequence: SMTVVPYLEDLHGR, peptide start residue: 334)”, the log2 fold change was found to be 1.41.

With “UniProt Q91YQ1 (peptide sequence: STVGVDFALK, peptide start residue: 38)”, the log2 fold change stood at 0.602.

Take “UniProt Q8C9S4 (peptide sequence: QEIEHLK, peptide start residue: 574)”: the log2 fold change is -1.24.

For the target “UniProt Q8N9S3 (peptide sequence: SPAVLEAER, peptide start residue: 231)”, the log2 fold change amounted to 0.295.

As to “UniProt Q9DCQ2 (peptide sequence: VTMATHPDGFRLEGPLAAAHSSGPR, peptide start residue: 152)”, the log2 fold change is -0.804.

On to “UniProt Q9ERK4 (peptide sequence: LLQAFLER, peptide start residue: 707)”, for which the log2 fold change is 0.291.

As to “UniProt Q9DBM2 (peptide sequence: VGIPVVAVESDPKQLDTAKK, peptide start residue: 317)”, the log2 fold change came to 0.344.

Take “UniProt O54909 (peptide sequence: YLASYLKR, peptide start residue: 242)”: the log2 fold change was -1.31.

“UniProt P13516 (peptide sequence: TVPLHLEEDIRPEMK, peptide start residue: 33)”: the log2 fold change stood at 0.245.

In the case of “UniProt P42932 (peptide sequence: AIAGTGANVIVTGGK, peptide start residue: 282)”, the log2 fold change was -0.803.

As to “UniProt P16331 (peptide sequence: RKQFADIAYNYR, peptide start residue: 158)”, the log2 fold change is -0.336.

For the target “UniProt Q9WV55 (peptide sequence: KVAHSDKPGSTSAVSFR, peptide start residue: 205)”, the log2 fold change is 0.313.

Take “UniProt Q9DCN1 (peptide sequence: AIAHQLIK, peptide start residue: 446)”: the log2 fold change is -0.997.

Regarding “UniProt A2A8Z1 (peptide sequence: VVLPTFILERR, peptide start residue: 391)”, the log2 fold change came to 0.538.

Take “UniProt Q8K0D0 (peptide sequence: SKLTENLVALK, peptide start residue: 140)”: the log2 fold change is -2.51.

As to “UniProt O70551 (peptide sequence: SAEHYTETALDEIR, peptide start residue: 113)”, the log2 fold change was -2.75.

As for “UniProt O70503 (peptide sequence: IQKPTLDKPSAETFVK, peptide start residue: 242)”, the log2 fold change worked out at 0.192.

Take “UniProt Q8R4K2 (peptide sequence: GCVNNTIVAVK, peptide start residue: 203)”: the log2 fold change was -2.95.

“UniProt Q8BX94 (peptide sequence: TALPAPMFTR, peptide start residue: 62)”: the log2 fold change came out at 0.84.

Regarding “UniProt Q9EQ20 (peptide sequence: YQQLIKENLKEIAR, peptide start residue: 108)”, the log2 fold change is -0.315.

Take “UniProt P24788 (peptide sequence: YLPALQGCR, peptide start residue: 414)”: the log2 fold change is -0.33.

As for “UniProt A2A974 (peptide sequence: SLSDKDLR, peptide start residue: 303)”, the log2 fold change was determined as 0.2.

In the case of “UniProt P31750 (peptide sequence: HPFLTALK, peptide start residue: 209)”, the log2 fold change is -1.6.
